# Inconclusive results are not listed. Values without a mark were called inactive. Active and inactive are the calls of the source. Calls follow the shape of the dose curve; as a rule, active = well fitted inhibition curve with a large enough effect; inconclusive = small, poorly fitted or top-dose-only effect; inactive = flat fitted curve, though single readings scatter.
# Assay: qHTS profiling for inhibitors of Plasmodium falciparum proliferation (AID 504749); also: nearly all actives have a fitted effect of over 60% in size;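 as to activity, negative = inhibition: 0% = DMSO vehicle and full inhibition = artemisinin control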
# Conditions: P. falciparum in erythrocytes, SYBR Green DNA, 72 h; for activity, negative = inhibition: at 28.7 µM (top of the series)
# Procedure, shortened: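 Readout was DNA-dye fluorescence from lysed cultures, ex 485/em 535 nm. Parasitized red cells had grown 72 h with compound; data scaled between 0.29 uM artemisinin and DMSO wells and corrected using vehicle-only plates.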
# Potency is read from the fitted curve at half-maximal effect.
Structure (SMILES),"activity, negative = inhibition (parasite line A) [%]","activity, negative = inhibition (parasite line B) [%]",Potency (parasite line A),Potency (parasite line B)
CO,8.74,-8,,
CN=C1C=CC(=C(c2ccc(N(C)C)cc2)c2ccc(N(C)C)cc2)C=C1,,,0.562 µM (active),0.398 µM (active)
NC(=O)CC[C@@H]1NC(=O)[C@H](Cc2ccccc2)NC(=O)[C@H](Cc2ccc(O)cc2)NC(=O)[C@@H](N)CSSC[C@@H](C(=O)N2CCC[C@H]2C(=O)N[C@@H](CCCN=C(N)N)C(=O)NCC(N)=O)NC(=O)[C@H](CC(N)=O)NC1=O,1.66,-0.62,,
CO/N=C(/C(=O)N[C@@H]1C(=O)N2C(C(=O)O)=C(COC(N)=O)CS[C@H]12)c1ccco1,6.01,2.26,,
NC(=O)Oc1ccc(Cc2ccccc2)cc1,0.685,4.41,,
O=C(CCCN1CCN2CCCC2C1)c1ccc(F)cc1 (stereo unspecified),12,7.07,,
C[Si](C)(C)O[Si](C)(C)C,4.89,10.8,,
OB(O)O,8.7,9.31,,
N[C@H](CC(=O)O)C(=O)O,6.17,8.93,,
CCN(CC)CCOC(=O)c1cccnc1,-11.6,-3.84,,
FC(F)OC(Cl)C(F)(F)F (stereo unspecified),2.2,13,,
O=C(O)CC/C=C\CC[C@@H]1[C@@H](N2CCCCC2)[C@@H](O)C[C@@H]1OCc1ccc(-c2ccccc2)cc1,6.82,1.98,,
CC1CC(OC(=O)C(O)c2ccccc2)CC(C)(C)C1 (stereo unspecified),-16,-1.53,,
C=CC(=O)O,2.32,10.1,,
Cc1cccc(C)c1NC(=O)C1CCCCN1C (stereo unspecified),-4.61,-9.47,,
CCC(O)c1ccccc1 (stereo unspecified),5.27,8.76,,
O=C(O)[C@H]1C(=CCO)O[C@H]2CC(=O)N12,6.84,1.77,,
O=C(/C=C/c1cccc(F)c1)NC1CC1,-17.7,-9.61,,
CCN(CC)CCOc1ccc2nc(N(C)C)sc2c1,2.07,4.31,,

Structure (SMILES),"activity, negative = inhibition (parasite line A) [%]","activity, negative = inhibition (parasite line B) [%]",Potency (parasite line A),Potency (parasite line B)
F[Si-2](F)(F)(F)(F)F,3.4,19.2,,
Cc1cc(-c2ccc(N=Nc3ccc4c(S(=O)(=O)O)cc(S(=O)(=O)O)c(N)c4c3O)c(C)c2)ccc1N=Nc1ccc2c(S(=O)(=O)O)cc(S(=O)(=O)O)c(N)c2c1O,3.16,5.39,,
O=C1CCC(=O)N1CO,-2.35,7.84,,
OCC1(CO)COC(C(Cl)(Cl)Cl)OC1,2.06,5.66,,
CCN(CC)CCOc1ccccc1OC,-4.79,-3.67,,
CC1=C(/C=C/C(C)=C/C=C/C(C)=C/C(=O)Oc2c(C)c(C)c3c(c2C)CC[C@@](C)(CCC[C@H](C)CCC[C@H](C)CCCC(C)C)O3)C(C)(C)CCC1,5.64,7.26,,
CC(CC=O)CCCC(C)(C)O (stereo unspecified),15.9,2.33,,
CCCCCCCCCCCCCCCCCC(=O)OC[C@@H](O)[C@H]1OC[C@H](O)[C@H]1O,-5.9,-8.53,,
C[Se]CC[C@H](N)C(=O)O,7.69,13.1,,
CCN(CC)C(=S)S,-22.3,-18.1,,
O=P(O)(O)CP(=O)(O)O,11.8,12.6,,
CC1=CC(=C(c2ccc(N)cc2)c2ccc(N)cc2)C=CC1=N,,,1.41 µM (active),1.26 µM (active)
NC(N)=O,0.0876,-2.3,,
CCc1ccc(S(=O)(=O)O)cc1,-3.46,4.58,,
O=S(=O)(O)CC(S)CS (stereo unspecified),14.3,-2.53,,
Cc1c(Cl)cccc1Nc1ncccc1C(=O)O,15.4,7.39,,
CC(C)[C@@H](N)C(=O)O,1.17,12.2,,
O=C(OCc1ccccc1)c1ccc(O)cc1,10.7,11.3,,
CCCc1ccc(C(=O)O)cc1,-2.85,-4.82,,

# From PubChem BioAssay (NCATS)
